Laboratory results from PubChem BioAssay AID588342 (National Center for Advancing Translational Sciences (NCATS), 2011).
In all, about 360,000 compounds went through this assay and about 25,000 (6.9%) were called active. Inconclusive results (about 9%) are left out. Calls come from the whole dose curve; as a rule, active = well fitted inhibition curve with a large enough effect; inconclusive = small, poorly fitted or top-dose-only effect; inactive = flat fitted curve, though single readings scatter. The list comes from a sample in which actives are over-represented; it also holds similar structures and randomly drawn compounds.

Target: Luciferin 4-monooxygenase (Photinus pyralis) (UniProt P08659)
Assay: qHTS profiling assay for firefly luciferase inhibitor/activator using purifed enzyme and Km concentrations of substrates (counterscreen for miR-21 project); note: nearly all actives have a fitted effect of over 55% in size;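 for activity change, negative = inhibition: plate controls were vehicle for no effect and reference inhibitor for full effect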
Conditions: purified FLuc, luminescence inhibition; series mostly up to 57.5 µM; activity change, negative = inhibition: at the top concentration
Summary of the method: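 Biochemical qHTS of compounds, final roughly 60 µM downward over six points, against 10 nM purified firefly luciferase using Km concentrations of substrates (10 uM D-luciferin, 10 uM ATP) in Tris acetate pH 7.5 buffer; luminescence output.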
Potency is the fitted concentration of half-maximal effect.

Sequence of Luciferin 4-monooxygenase (Photinus pyralis) (P08659 whole entry, looked up): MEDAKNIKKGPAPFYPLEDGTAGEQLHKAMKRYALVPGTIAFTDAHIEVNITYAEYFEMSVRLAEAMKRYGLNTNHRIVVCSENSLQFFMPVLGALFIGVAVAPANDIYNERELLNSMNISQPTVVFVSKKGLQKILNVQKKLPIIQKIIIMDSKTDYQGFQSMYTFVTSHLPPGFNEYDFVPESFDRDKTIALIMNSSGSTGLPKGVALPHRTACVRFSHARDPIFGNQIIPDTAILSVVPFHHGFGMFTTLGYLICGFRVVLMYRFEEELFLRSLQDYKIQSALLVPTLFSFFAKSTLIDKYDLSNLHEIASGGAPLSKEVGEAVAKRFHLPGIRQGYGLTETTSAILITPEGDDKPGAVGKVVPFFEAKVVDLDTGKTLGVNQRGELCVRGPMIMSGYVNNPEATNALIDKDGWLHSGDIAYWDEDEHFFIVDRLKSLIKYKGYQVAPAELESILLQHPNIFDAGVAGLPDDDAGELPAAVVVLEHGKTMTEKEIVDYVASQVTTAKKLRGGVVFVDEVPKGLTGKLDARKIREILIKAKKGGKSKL

SMILES | activity change, negative = inhibition | Potency
CC(C)N(C(=O)CSc1nnc(NC2CC2)s1)c1ccccc1 | 1.23% (inactive) | 
C=CCn1c(SCc2c(C)noc2C)nc2sc3c(c2c1=O)CCC(C)C3 (stereo not given) | 5.75% (inactive) | 
CN1CCC(N(C)S(=O)(=O)c2ccc(NC(=O)c3cccc(C#N)c3)cc2)CC1 | 4.81% (inactive) | 
Cc1ccc(Nc2ccc3cc(S(=O)(=O)N4CCCCC4)ccc3n2)cc1F | 4.26% (inactive) | 
S=C(Cc1ccc(Cl)cc1)N1CCOCC1 | -1.16% (inactive) | 
Cc1cc2nc(C)n(CCCNC(=O)Nc3ccccc3)c2cc1C | 1.77% (inactive) | 
CCOC(=O)c1ccc(NC(=O)c2c(NCc3cccc(OC)c3)sc3c2CCC3)cc1 | 0.213% (inactive) | 
Cc1ccc(-c2noc(CSc3nnc(-c4ccncc4)n3-c3ccc(F)cc3)n2)cc1 | -3.39% (inactive) | 
CCn1c(C(=O)Nc2cc(Cl)ccc2C)cc2sc(Cl)cc21 | 14.4% (inactive) | 
Cc1ccc(O)c(NC(=O)COc2cc(C)ccc2C)c1 | -4.48% (inactive) | 
O=C(Nc1cccc(Cl)c1)OCc1ccccn1 |  | 26.9 µM (active)
O=C(NC1CCN(S(=O)(=O)c2ccc(F)cc2)CC1)c1ccccc1 | 0.126% (inactive) | 
Cc1cc(C)c2oc(C(=O)Nc3c(C(=O)Nc4ccccc4)oc4ccccc34)cc(=O)c2c1 | -0.72% (inactive) | 
CN(c1ccccc1)S(=O)(=O)c1cccc(NC(=O)Cc2ccc(Cl)cc2)c1 | -14.1% (inactive) | 
CCCCS(=O)(=O)c1oc(-c2cccs2)nc1S(=O)(=O)c1ccccc1 | -0.854% (inactive) | 
O=C(c1ccccc1)c1ccc(C(=O)N2CCN(c3ccccc3)CC2)cc1 | 4.16% (inactive) | 
CN(CC(=O)Nc1ccc(Cl)c(C(F)(F)F)c1)C(=O)CCC(=O)c1ccccc1 | -12.1% (inactive) | 
O=c1[nH]c(CCl)nc2cc(-c3ccc(Cl)cc3)sc12 |  | 0.107 µM (active)
COc1ccc(-c2cn3c(C)c(C(=O)Nc4cc(C)cc(C)c4)sc3n2)cc1 | -3.09% (inactive) | 
Cc1ccc(COc2ccc(/C=N/NC(=O)CN3CCCCC3)cc2)cc1 | -13.2% (inactive) | 
S=c1[nH]nc(-c2cc(-c3ccccc3)n[nH]2)n1/N=C/c1c2ccccc2cc2ccccc12 | -14.2% (inactive) | 
CCOC(=O)c1c(C)oc2nc(C)nc(N(CC(C)C)CC(C)C)c12 | -7.08% (inactive) | 

SMILES | activity change, negative = inhibition | Potency
CCOC(=O)c1cc2c(=O)n3ccccc3nc2n(Cc2ccco2)c1=NC(=O)c1ccc(F)cc1 | -0.239% (inactive) | 
CCC(=O)N1CCc2cc(S(=O)(=O)NC(C(=O)Nc3ccc(C(C)=O)cc3)C(C)C)ccc21 (stereo not given) | 3.87% (inactive) | 
Cc1cccc(-n2c(=O)c3c(c4cc(C)ccc4n3C)n(CC(=O)Nc3ccccc3Cl)c2=O)c1 | -3.48% (inactive) | 
Cc1ccc(NC2=C(c3ccc(C(F)(F)F)cc3)C(=O)c3ccccc32)cc1F | -4.5% (inactive) | 
COc1ccc(C(=O)Nc2ccccc2C(=O)N/N=C/c2ccccc2OC)cc1 |  | 0.0757 µM (active)
COc1ccc(CN(C)C(=O)c2cc(-c3ccc(C)cc3C)nc3ccccc23)c(OC)c1OC | -1.21% (inactive) | 
COc1ccc(Nc2nc(-c3ccccc3)cs2)cc1 |  | 0.601 µM (active)
CCOCCCn1c(NN)nc2ccccc2c1=O | 4.5% (inactive) | 
CC(=O)Nc1nc(N(C)C)nc(N(C)C)n1 |  | 26.9 µM (active)
O=C(Nc1ccccc1C(=O)Nc1ccncc1)c1ccc([N+](=O)[O-])cc1 |  | 19 µM (active)
O=C(OCc1nnc(-c2ccccc2)o1)c1cc(=O)[nH]c2ccccc12 | 4.33% (inactive) | 
Cc1cc2c(=O)n(C)c(SCC(=O)c3cc4ccccc4o3)nc2s1 | 4.57% [at 2.3 µM] (inactive) | 
CCN(C(=O)COC(=O)c1c(C)nn(-c2ccccc2)c1Cl)c1c(N)n(Cc2ccccc2)c(=O)[nH]c1=O | -0.736% (inactive) | 
COc1ccc(C)cc1S(=O)(=O)Nc1cc2c3c(c1)CCC(=O)N3CCC2 | 0.954% (inactive) | 
COc1ccc(C(=O)Nc2onc3c2CCCC3)cc1 |  | 0.601 µM (active)
O=S(=O)(Nc1ccc2nc(N3CCOCC3)sc2c1)c1ccccc1 |  | 21.3 µM (active)
O=C(CCCN1C(=O)c2ccccc2C1=O)Oc1ccc(Cl)cc1 | -5.24% (inactive) | 
NS(=O)(=O)c1ccc(NC(=O)COc2ccc(S(=O)(=O)NC3CCCCC3)cc2)cc1 | -1.09% (inactive) | 
COc1ccc(CCN(C(=O)COc2ccccc2)c2nc(-c3ccccc3)cs2)cc1OC | 0.0185% (inactive) | 
CCOc1ccc(-c2cc3nc(C4CCN(C(=O)OC(C)(C)C)CC4)c(C(=O)Nc4ccc(C(=O)OC)cc4)cn3n2)cc1 | -8.05% (inactive) | 
Cc1ccc(Cn2c(CNC(=O)Cc3cccc(C)c3)nc3cccnc32)cc1 | 5.86% (inactive) | 
CCOc1ccc(C(=O)Nc2cccc(SC)c2)cc1 |  | 6.01 µM (active)

SMILES | activity change, negative = inhibition | Potency
CC1CCCCN1S(=O)(=O)c1ccc(S(=O)(=O)N(CC(=O)Nc2ccccc2)Cc2cccs2)cc1 (stereo not given) | 1.69% (inactive) | 
COCc1cc(C)nc2sc(C(=O)NC3CCCCC3)c(N)c12 |  | 16.9 µM (active)
Cc1c(C(=O)Nc2ccccn2)oc2ccc(Br)cc12 |  | 2.13 µM (active)
c1c2c(cc3sc(N4CCCCC4)nc13)OCCO2 |  | 0.213 µM (active)
CC(=O)OCCN(CCCn1c(-c2ccncc2)nc2ccccc21)c1nc(-c2ccc(C)cc2)cs1 | 1.22% (inactive) | 
Cc1nc2ccc(NC(=O)C(F)(F)F)cc2o1 | 5.14% (inactive) | 
COc1ccc2c(Sc3ccc(C)cc3)c(C(=O)NC(C)c3ccccc3)[nH]c2c1 (stereo not given) | 3.3% (inactive) | 
COc1ccc(CC(=O)N2CC(=O)Nc3ccc(Br)cc3C2c2ccc(F)cc2)cc1OC (stereo not given) | 0.675% (inactive) | 
COc1ccc(-c2nc(CN3CCC(C(=O)NCc4ccccc4)CC3)c(C)o2)cc1OC | -0.814% (inactive) | 
CC(C)(C)c1ccc(CN2C(=O)c3ccccc3S2(=O)=O)cc1 | -16.2% (inactive) | 
CCOc1ccc(CCNC(=O)Cn2nc(CC)n3c(cc4sc(CC)cc43)c2=O)cc1OCC | -5.54% (inactive) | 
O=C1C=C(c2cccc(Br)c2)C[C@@H](c2ccc(F)cc2)C1 | 2.31% (inactive) | 
O=C(Nc1ccc(Br)cn1)c1ccc([N+](=O)[O-])cc1Cl |  | 13.5 µM (active)
COc1ccc(-c2onc(C)c2C)cc1S(=O)(=O)NCc1cccs1 | 2.14% (inactive) | 
Cc1cc2n(n1)C(c1cc(C(C)(C)C)c(O)cc1O)Nc1ccccc1-2 (stereo not given) | -15.3% (inactive) | 
COc1cc(OC)cc(-c2nnc(N(C)C(=O)c3ccncc3)s2)c1 | -0.199% (inactive) | 
O=C(c1ccc(Cn2cc([N+](=O)[O-])cn2)o1)N1CCCC1 | 14.7% (inactive) | 
C=CCn1c(SCC(=O)Nc2ccc(NC(C)=O)cc2)nc2sc(C)c(C)c2c1=O | 4.96% (inactive) | 
COc1ccc(NC(=O)NC(C)c2c(-n3cccc3)sc(C)c2C)cc1OC (stereo not given) | 2.57% (inactive) | 
COc1cccc(NC(=O)C2CCN(c3cc(C)nc4c(-c5ccc(Cl)cc5)c(C)nn34)CC2)c1 | -6.24% (inactive) | 
COc1ccc(N(CCC(=O)NCCc2ccccc2)S(=O)(=O)c2ccc(C)cc2C)cc1 | -19.9% (inactive) | 
